In PubChem BioAssay (NCI):
The panel holds about 79,000 compounds, 15% with a hit somewhere; the sample as a whole holds those more often. Unmarked numbers belong to inactive results. Activity calls are given as the source filed them. Cut-off read from the data, not from the text of the source: active = growth inhibition above about 70%; inactive = the rest.

Test: NCI Yeast Anticancer Drug Screen. Data for the cln2 rad14 strain (AID 165);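 note: 0% = growth equal to vehicle treated cultures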
Conditions: S. cerevisiae cln2 rad14 strain, at 5.0 µM (retest, dose inferred, filed as 0.5), hits give high values
Outline: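 The screen exposed genetically defined yeast (cln2 rad14) to test compounds and scored growth inhibition relative to vehicle-treated controls.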
In the case of `Cc1ccc(-n2cc(-c3ccc(Cl)cc3)c(C#N)c2N)cc1`, the growth inhibition is reported as -9%. In the case of `CC(=O)[O][Bi]([c]1ccccc1)[c]1ccccc1`, the growth inhibition is reported as 7%. Work on `CC1=C(SCCO)C(=O)c2ccccc2C1=O` yielded a growth inhibition of -16%. `C/C(=N\O)C1CC2C=C(C#N)C1N(Cc1ccccc1)C2` (configuration not stated) showed a growth inhibition of -1%. With `CC(Br)C(=O)c1ccc2cc(Br)c3ccccc3c2c1` (configuration not stated) the growth inhibition was -24%. For `Nc1nc(-c2cccnc2)cc(-c2cc(-c3cccnc3)nc(N)n2)n1`, the growth inhibition was 46%. Molecule `CC(C)=CC(=O)O[C@@H]1CC(C)(C)CC2C3=CCC4[C@]56CC[C@](O)(OC5)C(C)(C)C6CC[C@@]4(C)C3(C)CC[C@]21C(=O)O` (some centres not stated) has a growth inhibition of 33%. For `CCC(C)COC(=O)c1ccc(N=Cc2ccc(C=Nc3ccc(C(=O)OCC(C)CC)cc3)cc2)cc1` (configuration not stated), the growth inhibition was 12%. Molecule `Oc1cccc2c(Cl)ccnc12` has a growth inhibition of 43%. Molecule `O=C(O)c1cccc(-c2c3ccc(=O)cc-3oc3cc(O)ccc23)c1` has a growth inhibition of 33%. `CN(CCc1ccccn1)c1ccc2c(c1)Cc1ccccc1-2` gave a growth inhibition of 0%. With `Cc1cc(S(=O)(=O)/N=C(/NN)NNc2cccc(C(F)(F)F)n2)c(S)cc1Cl` the growth inhibition was 4%. With `O=C1C2C(C(=O)N1c1ccc(OCc3ccccc3)cc1)C1c3ccccc3C2C2CCCCN21` (configuration not stated) the growth inhibition was -14%. For `Nc1ccccc1CC(O)C(=O)O` (configuration not stated), the growth inhibition was -2%. Work on `O=C(O)C1CCCCC1c1c2ccc(=O)c(O)c-2oc2c(O)c(O)ccc12` (configuration not stated) yielded a growth inhibition of -21%. In the case of `Cc1ccc2ccc(O)cc2c1`, the growth inhibition is reported as 4%. Molecule `O=C1C(=O)c2ccccc2C=C1[N+](=O)[O-]` has a growth inhibition of -13%. Work on `COC(=O)c1ccc(NCC2=CC(=O)C=CC2=O)cc1O` yielded a growth inhibition of 36%. With `C(CCSC1=NCCN1)CSC1=NCCN1` (tested in a mixture with another compound) the growth inhibition was 16%. With `N#Cc1c(N)[nH]c2ccc(Sc3ccccc3)cc12` the growth inhibition was -3%. `CCNc1nnc(CSc2nc(-c3ccccc3)c(-c3ccccc3)[nH]2)s1` gave a growth inhibition of 4%. Work on `CC[C@@]1(O)C(=O)OCc2c1cc1n(c2=O)Cc2cc3c(N)cccc3nc2-1` yielded a growth inhibition of 35%.

Same assay, conditions: S. cerevisiae cln2 rad14 strain, at 50.0 µM (retest, dose inferred, filed as 5.0), hits give high values
Molecule `S=C(S)NN1CCOCC1` has a growth inhibition of 22%. In the case of `COc1cc2c3c(cccc3c1)C(=O)N(CCN(C)C)C2=O`, the growth inhibition is reported as 3%. With `COC(=O)C1=C(C)NC(C)=C(C(=O)OCCCN2CCC(c3ccccc3)(c3ccccc3)CC2)C1c1cccc([N+](=O)[O-])c1` (configuration not stated) the growth inhibition was 98% (active). In the case of `c1ccc2c(c1)Oc1cccc3cccc-2c13`, the growth inhibition is reported as 20%. In the case of `CN(C)CCOc1ccc2c(c1)C/C(=C/c1ncc([N+](=O)[O-])n1C)C2=O`, the growth inhibition is reported as 74% (active). Molecule `Cc1ccc(CCC2=CCCc3c2ccc2ccccc32)cc1` has a growth inhibition of -10%. With `CNC(=O)OCc1c(COC(=O)NC)c(-c2ccc(Cl)c(Cl)c2)n2c1CCC2` the growth inhibition was 99% (active). In the case of `Clc1ccccc1C1OC1c1ccccc1Cl` (configuration not stated), the growth inhibition is reported as 99% (active). For `O=[N+]([O-])c1cc(CCl)ccc1CCl`, the growth inhibition was 97% (active). With `O=C1C=CC(=O)c2c(O)c(Nc3ccc(OC(F)(F)F)cc3)c(Cl)c(O)c21` the growth inhibition was 32%. For `S=c1[nH]nc(Nc2ccc(Cl)cc2)s1`, the growth inhibition was 83% (active). In the case of `Cn1ccnc1Oc1ccc(Cl)cc1`, the growth inhibition is reported as -6%. In the case of `BrCc1cccc2ccc3cccc(CBr)c3c12`, the growth inhibition is reported as 21%. `O=C1c2ccccc2-c2nc3ccccc3nc21` gave a growth inhibition of 52%. For `CCCCCCCCCCCCCCCCCCNC`, the growth inhibition was 92% (active). In the case of `Oc1ccc(NCn2c(=S)sc3ccccc32)cc1`, the growth inhibition is reported as 98% (active). Molecule `O=C1C2CC[C@@H]3C(=O)C(Cl)(Cl)[C@@H]3CCC2C1(Cl)Cl` (some centres not stated) has a growth inhibition of 22%. For `CC[n+]1ccc2c(C)c3[nH]c4ccc(O)cc4c3c(C)c2c1`, the growth inhibition was 23%. In the case of `Cc1ccc(-n2cc(-c3ccc(Cl)cc3)c(C#N)c2N)cc1`, the growth inhibition is reported as 7%. For `CC(=O)[O][Bi]([c]1ccccc1)[c]1ccccc1`, the growth inhibition was 95% (active). For `CC1=C(SCCO)C(=O)c2ccccc2C1=O`, the growth inhibition was 27%. Molecule `C/C(=N\O)C1CC2C=C(C#N)C1N(Cc1ccccc1)C2` (configuration not stated) has a growth inhibition of 8%. `CC(Br)C(=O)c1ccc2cc(Br)c3ccccc3c2c1` (configuration not stated) gave a growth inhibition of -32%. In the case of `Nc1nc(-c2cccnc2)cc(-c2cc(-c3cccnc3)nc(N)n2)n1`, the growth inhibition is reported as 86% (active). For `CC(C)=CC(=O)O[C@@H]1CC(C)(C)CC2C3=CCC4[C@]56CC[C@](O)(OC5)C(C)(C)C6CC[C@@]4(C)C3(C)CC[C@]21C(=O)O` (some centres not stated), the growth inhibition was 92% (active). With `CCC(C)COC(=O)c1ccc(N=Cc2ccc(C=Nc3ccc(C(=O)OCC(C)CC)cc3)cc2)cc1` (configuration not stated) the growth inhibition was 12%. For `Oc1cccc2c(Cl)ccnc12`, the growth inhibition was 99% (active). In the case of `O=C(O)c1cccc(-c2c3ccc(=O)cc-3oc3cc(O)ccc23)c1`, the growth inhibition is reported as 69%. Work on `CN(CCc1ccccn1)c1ccc2c(c1)Cc1ccccc1-2` yielded a growth inhibition of 10%. `Cc1cc(S(=O)(=O)/N=C(/NN)NNc2cccc(C(F)(F)F)n2)c(S)cc1Cl` gave a growth inhibition of 25%. `O=C1C2C(C(=O)N1c1ccc(OCc3ccccc3)cc1)C1c3ccccc3C2C2CCCCN21` (configuration not stated) gave a growth inhibition of -15%. Work on `Nc1ccccc1CC(O)C(=O)O` (configuration not stated) yielded a growth inhibition of 14%. For `O=C(O)C1CCCCC1c1c2ccc(=O)c(O)c-2oc2c(O)c(O)ccc12` (configuration not stated), the growth inhibition was 74% (active). For `Cc1ccc2ccc(O)cc2c1`, the growth inhibition was 53%. With `O=C1C(=O)c2ccccc2C=C1[N+](=O)[O-]` the growth inhibition was 14%. For `COC(=O)c1ccc(NCC2=CC(=O)C=CC2=O)cc1O`, the growth inhibition was 93% (active). In the case of `C(CCSC1=NCCN1)CSC1=NCCN1` (tested in a mixture with another compound), the growth inhibition is reported as 98% (active). In the case of `N#Cc1c(N)[nH]c2ccc(Sc3ccccc3)cc12`, the growth inhibition is reported as 14%. With `CCNc1nnc(CSc2nc(-c3ccccc3)c(-c3ccccc3)[nH]2)s1` the growth inhibition was 97% (active). `CC[C@@]1(O)C(=O)OCc2c1cc1n(c2=O)Cc2cc3c(N)cccc3nc2-1` gave a growth inhibition of -11%.
